Rows were chosen to be rich in hits. Some 2.2% of all compounds tested hit in one or more screens of this group.
ABCB6 inh MLPCN: blocks the human ABCB6 transporter. Q9NP58. K562-ABCB6 porphyrin accumulation, flow cytometry, 1 h; stronger effect = lower value. fluorescence ratio to DMSO, % at 10 µM. hit rate 0.19% among 360,000;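 active = fluorescence ratio to DMSO below 75%, the collection mean minus 3 SD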;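 note: signal is porphyrin accumulated inside mitochondria; 100% equals median channel fluorescence of DMSO control wells; lower ratio means ABCB6 inhibition with less porphyrin fluorescence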
Target sequence (Q9NP58 whole entry, looked up): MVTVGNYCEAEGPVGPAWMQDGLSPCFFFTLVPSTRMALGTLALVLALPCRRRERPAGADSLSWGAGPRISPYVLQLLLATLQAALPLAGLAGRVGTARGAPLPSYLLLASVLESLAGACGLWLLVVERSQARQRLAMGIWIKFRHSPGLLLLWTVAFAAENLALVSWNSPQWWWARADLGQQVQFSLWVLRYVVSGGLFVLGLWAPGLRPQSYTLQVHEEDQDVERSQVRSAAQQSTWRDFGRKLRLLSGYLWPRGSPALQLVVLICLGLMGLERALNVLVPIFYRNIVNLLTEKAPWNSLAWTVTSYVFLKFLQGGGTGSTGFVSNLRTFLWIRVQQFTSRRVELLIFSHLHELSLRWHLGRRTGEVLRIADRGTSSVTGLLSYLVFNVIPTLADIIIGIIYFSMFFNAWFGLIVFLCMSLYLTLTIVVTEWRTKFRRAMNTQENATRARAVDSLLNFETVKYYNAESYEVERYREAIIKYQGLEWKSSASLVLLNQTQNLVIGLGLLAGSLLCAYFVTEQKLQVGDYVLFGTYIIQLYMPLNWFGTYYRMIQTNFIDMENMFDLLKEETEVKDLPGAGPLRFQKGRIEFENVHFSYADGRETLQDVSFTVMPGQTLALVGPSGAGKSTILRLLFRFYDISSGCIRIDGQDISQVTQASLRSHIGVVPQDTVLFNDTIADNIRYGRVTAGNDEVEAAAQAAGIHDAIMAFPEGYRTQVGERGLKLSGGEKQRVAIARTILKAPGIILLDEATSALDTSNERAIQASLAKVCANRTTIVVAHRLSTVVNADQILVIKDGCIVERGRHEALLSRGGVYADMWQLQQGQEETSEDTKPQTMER
Myeloid diff 2: promotes myeloid progenitor differentiation. hit rate 1% among 360,000. calls only at 10 µM. ER-HoxA9 myeloid progenitors, lysozyme-GFP differentiation, flow cytometry;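 active = normalized GFP-positive differentiation at or above the plate's own cutoff, the solvent-only control mean plus 3 SD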;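 note: cells exposed to compound for four days before flow analysis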
H9c2 protect: modulators protecting cardiomyocytes from myocardial damage. protection from H2O2 cell death, % at 20 µM. H9c2 cardiomyocytes, H2O2 injury protection, ATPLite, 2 h. AID 588492. hit rate 0.63% among 360,000;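 active = compounds giving at least 50% protection of heart cells from peroxide-induced death in the single-dose screen, raw or plate-pattern-corrected value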;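 note: 0% = DMSO wells with peroxide and 100% = DMSO wells without peroxide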
MIN6 prolif-1: MIN6 beta-cell proliferation induction; MIN6 cells proliferation, ATPlite luminescence, 48 h; cells starved in 0.2% serum; 100% = growth in 10% serum; proliferation, % at 10 µM; hit rate 0.29% among 330,000; AID 2380;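 active = compounds whose signal lies at least 3.5 SD above the mean of all wells on their plate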;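 note: 0% = DMSO-treated cells in low-serum medium and 100% = 10% serum control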
hiPSC survival: hiPSC single-cell survival enhancement | ATPlite luminescence; 100% = ROCK inhibitor wells, 0% = DMSO | survival enhancement, % at 20 µM | hit rate 0.044% among 360,000; in the data active = survival enhancement above about 18%;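 note: cells exposed to compounds for 16 hours before the ATP read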
MIN6 prolif-2: confirmation of inducers of beta-cell replication in MIN6 cells; shares compounds with MIN6 prolif-1; MIN6 beta-cell proliferation, ATPlite luminescence, 48 h; cells kept in 0.2% serum; scaled between 0.2% and 10% serum; 920 tested, under 10 active; AID 463095; proliferation increase, % at 50 µM;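 active = proliferation increase above 40% at any of the four tested concentrations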
* marks the source's active call; other numbers are inactive results; i = inactive; ? = inconclusive; / = not tested or not shown; + = active, no number; ! = a repeat was not active.

SMILES	ABCB6 inh MLPCN	Myeloid diff 2	H9c2 protect	MIN6 prolif-1	hiPSC survival	MIN6 prolif-2
Cc1nc(-c2nc(CC(=O)NNC(=O)c3ccc(Cl)cc3)cs2)cs1	93	i	1	0	0	/
CS(=O)(=O)c1ccc(-c2csc(-c3cccnc3)n2)cc1	94	i	11	9.8*	0	3
C[C@H](Cc1ccccc1)Nc1ncnc2c1ncn2[C@@H]1O[C@H](CO)[C@@H](O)[C@H]1O	98	i	5	-2	4	/
CCOC(=O)CC1C(=O)NCCN1c1nc2ccc(C)cn2c(=O)c1/C=C1\SC(=S)N(C(C)CC)C1=O (configuration not stated)	/	/	/	-4	/	/
CCN1CCN(c2ccc(S(=O)(=O)N3CCCCC3)cc2NC(=O)/C=C/c2ccc(OC)c(OC)c2)CC1	99	i	0	-7	0	/
COc1ccc(OC)c(CNc2nc3ccccc3n2CCN2CCCCC2)c1	86	i	-13	0	3	/
COc1ccccc1Nc1ccncc1[N+](=O)[O-]	93	i	-5	8.1*	-2	6
COc1ccc(C(=O)Cc2ccc3c(c2)OCO3)c(O)c1	109	i	1	-2	4	/
O=C(Nc1ccc(Br)cc1)C1CC(O)CN1C(=O)OCc1ccccc1 (configuration not stated)	97	/	3	11*	-1	-5
CC1(C)CC(=O)C(C=NCC2CCN(C(=S)Nc3ccccc3)CC2)=C(O)C1	97	i	0	1	-1	/
COc1cccc(N2CCN(C(=O)C3CCC(=O)N(C4CCCCCC4)C3)CC2)c1 (configuration not stated)	100	?	-1	0	0	/
O=C1CC(c2ccco2)CC2=C1C(c1ccccc1)n1nc(C(F)(F)F)nc1N2 (configuration not stated)	96	i	1	-1	0	/
CCNC(=S)NNC(=O)CCc1nc2cc(Cl)ccc2n(Cc2ccccc2)c1=O	99	+	6	1	0	/
O=C(N/N=C/c1cccc(O)c1)N/N=C/c1cccc(O)c1	138	+	-5	-4	-1	/
Cc1ccc(-n2nnnc2CNC(=O)C2CC(=O)N(c3ccc(F)cc3)C2)cc1C (configuration not stated)	90	i	0	12*	0	1
CC(NC(=O)C12CC3CC(CC(C3)C1)C2)C(=O)N/N=C/C1=C(N2CCOCC2)C(=C\c2cccc([N+](=O)[O-])c2)/CC1 (configuration not stated)	96	i	8	0	0	/
COc1ccc(NC(=O)c2cccc(S(=O)(=O)N3CCN(c4ccccc4)CC3)c2)c(OC)c1	102	i	-12	1	-1	/
COc1cccc(CNC2CCCc3ccccc32)c1OC (configuration not stated)	100	i	-5	9.1*	-1	-3
COC(=O)c1ccc(S(=O)(=O)NCc2cccc(OC)c2)n1C	99	i	12	5.5*	4	0
Cc1nn(-c2ccccc2)c2sc(-c3nnc(SCC(=O)O)o3)cc12	101	i	4	5.1*	3	-2
O=C(Nc1cccc2cccnc12)c1ccc(Cl)cc1	105	i	4	5.9*	-1	-5
CNC(=O)c1ccccc1NC(=O)c1cccc(S(=O)(=O)N2CCCCC2)c1	94	i	-13	7.6*	-1	-4
COC(=O)Nc1ccccc1C(=O)N1CCN(c2ccc(C)cc2)CC1	103	i	-2	0	0	/
CCOC(=O)C(CC)Sc1ccc2nnc(-c3cccnc3)n2n1 (configuration not stated)	100	i	-2	-2	1	/
O=C(c1cccc(NS(=O)(=O)c2cccc(F)c2)c1)N1CCCC1	103	i	-8	-2	1	/
SMILES	ABCB6 inh MLPCN	Myeloid diff 2	H9c2 protect	MIN6 prolif-1	hiPSC survival	MIN6 prolif-2
C=C(C)C(O)CC/C(C)=C/Cc1c(O)ccc(C(=O)/C=C/c2ccc(O)cc2)c1O (configuration not stated)	100	i	-6	-6	-1	/
CC(C)n1ncc2c(C(=O)NCc3cccnc3)cc(C3CC3)nc21	97	i	2	11*	0	-2
COc1cccc(C(=O)Nc2ccc3c(c2)C(=O)NC3=O)c1	97	i	18	9.1*	0	0
COC(=O)C1=C(C)NC(C)=C([N+](=O)[O-])C1c1ccccc1C(F)(F)F (configuration not stated)	96	i	20	14*!	-2	-6
COc1ccc(-n2c(C)c(C(C)=O)c3cc(OC(C)=O)ccc32)cc1	93	i	53*	5.3*	-1	-5
C=CCn1cc([N+](=O)[O-])nc1C	94	i	9	7.8*	3	-3
O=c1[nH]cc(N=Cc2cc([N+](=O)[O-])ccc2O)c(=O)[nH]1	/	/	/	-3	/	/
CCC(=O)Nc1cc(ON=C(C)C)cc([N+](=O)[O-])c1	100	i	-2	/	1	/
COc1ccc(O)c(CN2CCCC(C(=O)Nc3cccc(-n4cccn4)c3)C2)c1 (configuration not stated)	103	i	5	-1	0	/
CN(C)/C=C1/Sc2ccccc2C1=O	100	i	-1	-1	11	/
COc1ccccc1Nc1nc(C)nc2c1oc1ccccc12	95	i	-1	10*	0	3
CCOc1ccc(-c2nnc(NC(=O)Cc3ccc(OC)cc3)o2)cc1	95	i	3	-1	0	/
Cc1c(NC(=O)c2cc3c(=O)n4ccccc4nc3s2)c(=O)n(-c2ccccc2)n1C	93	i	3	-4	0	/
CCOc1ccccc1NC(=O)Cn1c(=O)c(OCC)nc2cnccc21	100	i	-1	12*	-1	1
COc1ccc(OCC(O)Cn2c(Br)nc3c2c(=O)[nH]c(=O)n3C)cc1 (configuration not stated)	98	i	54*	2	3	/
COc1cc2c(cc1OC)C(COc1ccccc1OC)N(C(=O)c1ccco1)CC2 (configuration not stated)	100	i	6	8.8*	1	0
O=C(C1CCC(=O)N(C2CCCC2)C1)N1CCN(Cc2cccc(F)c2)CC1 (configuration not stated)	100	+	0	-3	1	/
Cn1c2ccccc2n2c(=O)c(Cl)c(-c3ccccc3)c(C#N)c12	100	i	-2	7.9*	0	-4
CCn1c(=O)c2cc(C(=O)N(C)c3ccc(OC)cc3OC)sc2c2ccccc21	96	i	7	6.7*	1	-6
Cc1cc(NCCCN2CCOCC2)n2nc(C)c(-c3ccccc3)c2n1	92	+	2	-3	3	/
Cc1cc(OCCOCCN(C)CCO)cc(C)c1Cl	97	i	18	-2	-1	/
Cc1cccc(NC(=O)c2ccc(-n3cccn3)c([N+](=O)[O-])c2)c1	/	i	9	-2	14	/
CCOC(=O)/C=c1\s/c(=C\c2c(OC)ccc3ccccc23)c(=O)n1CC(=O)NCC1CCCO1 (configuration not stated)	101	+	17	-6	-2	/
CC(=O)Nc1cc2c3c(c1)CCN3C(=O)CC2	80	i	5	0	-1	/

Screening data deposited in PubChem by several laboratories.
